This is an account of results in the supplement of paper PMC8866396.

Test [1] has as its system IL-6-GFP PC-9GR. Put plainly: cell viability (CCK-8 OD) relative to DMSO control (fraction of control); higher = more viable cells. Conditions: compound concentration: 10 uM; treatment time: 48 h. The essentials: (§1)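 In 96-well plates, 3000 cells/well of PC-9 or PC-9GR lung cancer cells with lentiviral IL-6-GFP overexpression received each compound of a purchased 510-compound library at a final 10 μM for 48 h. Viability, measured by CCK-8 absorbance, is each well's optical density relative to the vehicle control well. Data come from two independent replicates.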

Test [2] concerns IL-6-GFP PC-9. The description is as above. The conditions noted are these: compound concentration: 10 uM; treatment time: 48 h. A digest of the protocol: as §1

Structures are written as SMILES. ± gives the standard deviation of the averaged measurements.

Take `O=C(O)CCc1nc(-c2ccccc2)c(-c2ccccc2)o1` [Oxaprozin]: the cell viability in test [1] amounted to 0.9414 ± 0.0067; in test [2] it was 0.543 ± 0.2.
Regarding `Cc1ccc(Nc2c(F)cccc2Cl)c(CC(=O)O)c1` [Lumiracoxib], the cell viability was 0.626 ± 0.15 in test [1] and 0.853 ± 0.29 in test [2].
As for `CC(=O)OC1(C(C)=O)CCC2C3C=C(Cl)C4=CC(=O)C5CC5C4(C)C3CCC21C` (stereo not given) [Cyproterone Acetate], the cell viability in test [1] was determined as 1.13 ± 0.092; in test [2], 1.2 ± 0.092.
The like results for `NC1CN(c2c(F)cc3c(=O)c(C(=O)O)cn(C4CC4F)c3c2Cl)CC12CC2.NC1CN(c2c(F)cc3c(=O)c(C(=O)O)cn(C4CC4F)c3c2Cl)CC12CC2.O.O.O` (stereo not given) [Sitafloxacin Hydrate] were, in that order, 1.11 ± 0.072 and 1.01 ± 0.042.
As to `O=C(c1ccc(F)c(F)c1Nc1ccc(I)cc1F)N1CC(O)(C2CCCCN2)C1` (stereo not given) [Cobimetinib (GDC-0973, RG7420)], the cell viability turned out to be 0.7146 ± 0.0029 in test [1] and 0.115 ± 0.15 in test [2].
The like results for `O=C([O-])c1cc(N=Nc2ccc(O)c(C(=O)[O-])c2)ccc1O.[Na+].[Na+]` [Olsalazine Sodium] were, in that order, 1.12 ± 0.053 and 1.25 ± 0.062.
The like results for `Cc1nnc(C(=O)NC(C)(C)c2nc(C(=O)NCc3ccc(F)cc3)c([O-])c(=O)n2C)o1.[K+]` [Raltegravir potassium] were, in that order, 1.37 ± 0.48 and 1.12 ± 0.16.
`CC/C(=C(\c1ccccc1)c1ccc(OCCN(C)C)cc1)c1ccccc1.O=C(O)CC(O)(CC(=O)O)C(=O)O` [Tamoxifen]: the values for the cell viability in test [1] and in test [2] were 1.2165 ± 0.0005 and 0.589 ± 0.053, respectively.
For `CC(C)(C)OC(=O)NC1CCCCC/C=C\C2CC2(C(=O)NS(=O)(=O)C2CC2)NC(=O)C2CC(OC(=O)N3Cc4cccc(F)c4C3)CN2C1=O` (stereo not given) [Danoprevir (ITMN-191)], in that order: 1.1 ± 0.02 and 0.931 ± 0.15.
`Nc1nc(=O)c2c([nH]1)NCC(CNc1ccc(C(=O)NC(CCC(=O)[O-])C(=O)[O-])cc1)N2C=O.O.O.O.O.O.[Ca+2]` (stereo not given) [Leucovorin Calcium Pentahydrate]: the cell viability stood at 1.25 ± 0.17 in test [1] and 1.16 ± 0.28 in test [2].
On to `Cc1c(-c2ccc(O)cc2)n(Cc2ccc(OCCN3CCCCCC3)cc2)c2ccc(O)cc12.Cl` [Bazedoxifene HCl], for which the cell viability in test [1] was determined as 0.539 ± 0.098; in test [2], 0.51 ± 0.077.
For `Cl.N=C1CCCN1Cc1[nH]c(=O)[nH]c(=O)c1Cl` [Tipiracil hydrochloride], in that order: 1.14 ± 0.35 and 1.25 ± 0.059.
For `Cc1nc(-c2ccc(OCC(C)C)c(C#N)c2)sc1C(=O)O` [Febuxostat], in that order: 1.38 ± 0.24 and 1.12 ± 0.27.
For `COc1cc2ncnc(Nc3ccc(F)c(Cl)c3)c2cc1OCCCN1CCOCC1` [Gefitinib (ZD1839)], in that order: 0.9 ± 0.06 and 0.664 ± 0.061.
For `CC1(C)OC2CC3C4CCC5=CC(=O)C=CC5(C)C4C(O)CC3(C)C2(C(=O)CO)O1` (stereo not given) [Desonide], the cell viability in test [1] worked out at 0.804 ± 0.24; in test [2] it was 0.683 ± 0.22.
The like results for `CC(CN1c2ccccc2Sc2ccccc21)N(C)C.Cl` (stereo not given) [Promethazine HCl] were, in that order, 0.929 ± 0.013 and 1.05 ± 0.051.
As to `CCC(Nc1ncnc2[nH]cnc12)c1nc2cccc(F)c2c(=O)n1-c1ccccc1` (stereo not given) [Idelalisib (CAL-101, GS-1101)], the cell viability in test [1] was 1.27 ± 0.14; in test [2], 0.858 ± 0.15.
For `Nc1ccc(S(=O)(=O)Nc2ccnn2-c2ccccc2)cc1` [Sulfaphenazole], in that order: 1.15 ± 0.36 and 1.29 ± 0.11.
The like results for `CCCCNC(=O)NS(=O)(=O)c1ccc(C)cc1` [Tolbutamide] were, in that order, 1.13 ± 0.081 and 1.2 ± 0.16.
Regarding `COC(=O)c1cc(OC)c2c(c1-c1c(C(=O)OC)cc(OC)c3c1OCO3)OCO2` [Bifendate], the cell viability in test [1] is 1.19 ± 0.22; in test [2] it was 1.25 ± 0.027.
With `Nc1c(CC(=O)[O-])cccc1C(=O)c1ccc(Br)cc1.[Na+]` [Bromfenac Sodium], the values for the cell viability in test [1] and in test [2] were 0.923 ± 0.095 and 1 ± 0.14, respectively.
For `COc1ccc(-c2ccc3cc(C(=O)O)ccc3c2)cc1C12CC3CC(CC(C3)C1)C2` [Adapalene], the figures for the cell viability in test [1] and in test [2] were 1.15 ± 0.15 and 0.765 ± 0.3, respectively.
In the case of `O.S=c1nc[nH]c2nc[nH]c12` [6-Mercaptopurine (6-MP) Monohydrate], the values for the cell viability in test [1] and in test [2] were 0.92 ± 0.11 and 0.978 ± 0.19, respectively.
For the molecule `CC(OC1OCCN(Cc2n[nH]c(=O)[nH]2)C1c1ccc(F)cc1)c1cc(C(F)(F)F)cc(C(F)(F)F)c1` (stereo not given) [Aprepitant], the cell viability in test [1] stood at 1.01 ± 0.071; in test [2], 0.767 ± 0.041.
The like results for `CC1CC2C3CC(F)C4=CC(=O)C=CC4(C)C3(F)C(O)CC2(C)C1(OC(=O)c1ccco1)C(=O)SCF` (stereo not given) [fluticasone furoate] were, in that order, 0.711 ± 0.089 and 0.961 ± 0.27.
For `CN(C)N=Nc1[nH]cnc1C(N)=O` [Dacarbazine], in that order: 0.95 ± 0.14 and 0.8338 ± 0.005.
For `C=CC(=O)N1CCCC(n2nc(-c3ccc(Oc4ccccc4)cc3)c3c(N)ncnc32)C1` (stereo not given), in that order: 0.572 ± 0.048 and 0.509 ± 0.18.
Take `CNC(=O)c1cc(Oc2ccc(NC(=O)Nc3ccc(Cl)c(C(F)(F)F)c3)c(F)c2)ccn1.O` [Regorafenib Monohydrate]: the values for the cell viability in test [1] and in test [2] were 0.659 ± 0.32 and 0.21 ± 0.28, respectively.
For `CC(Nc1ncnc2[nH]cnc12)c1cc2cccc(Cl)c2c(=O)n1-c1ccccc1` (stereo not given) [Duvelisib (IPI-145, INK1197)], in that order: 1.42 ± 0.39 and 1.1 ± 0.12.
For `CC(=O)Oc1cccc2c1C(=O)c1c(OC(C)=O)cc(C(=O)O)cc1C2=O` [Diacerein], in that order: 1.14 ± 0.39 and 0.97 ± 0.034.
For the molecule `CC1=NN(c2ccc(C)c(C)c2)C(=O)/C1=N\Nc1cccc(-c2cccc(C(=O)O)c2)c1O.NCCO.NCCO` [Eltrombopag Olamine], the cell viability in test [1] came out at 1.23 ± 0.034; in test [2], 0.966 ± 0.02.
For `CN(C)CCC(c1ccc(Br)cc1)c1ccccn1.O=C(O)/C=C\C(=O)O` (stereo not given) [Brompheniramine hydrogen maleate], in that order: 1.17 ± 0.23 and 1.09 ± 0.15.
Take `CC(=O)c1c(C)c2cnc(Nc3ccc(N4CCNCC4)cn3)nc2n(C2CCCC2)c1=O.O=S(=O)(O)CCO`: the values for the cell viability in test [1] and in test [2] were 0.918 ± 0.1 and 0.811 ± 0.26, respectively.
For `CCOc1cc2ncc(C#N)c(Nc3ccc(OCc4ccccn4)c(Cl)c3)c2cc1NC(=O)/C=C/CN(C)C` [Neratinib (HKI-272)], in that order: 0.795 ± 0.045 and 0.506 ± 0.052.
The like results for `CC(=O)OC1CCC2(C)C(=CCC3C2CCC2(C)C(c4cccnc4)=CCC32)C1` (stereo not given) [Abiraterone Acetate] were, in that order, 1.48 ± 0.41 and 0.929 ± 0.21.
For `COc1cc(CNC(=O)CCCC/C=C\C(C)C)ccc1O` [Zucapsaicin], in that order: 0.332 ± 0.62 and 1.22 ± 0.092.
Consider `COC(=O)c1cc(OC)c2c(c1-c1c(CO)cc(OC)c3c1OCO3)OCO2` [Bicyclol], for which the results for the cell viability in test [1] and in test [2] were 1.16 ± 0.29 and 0.934 ± 0.097, respectively.
The like results for `COc1ccc2c(c1)c(CC(=O)O)c(C)n2C(=O)c1ccc(Cl)cc1` [Indomethacin] were, in that order, 0.478 ± 0.33 and 1.03 ± 0.027.
Turning to `CC(C)Cc1ccc(C(C)C(=O)OCc2ccccn2)cc1` (stereo not given) [Ibuprofen piconol], the cell viability in test [1] came out at 1.43 ± 0.54; in test [2] it was 1.17 ± 0.096.
`COc1cc(/C=C/C(=O)/C=C(O)/C=C/c2ccc(O)c(OC)c2)ccc1O` [Curcumin]: the cell viability in test [1] came to 1.36 ± 0.48; in test [2], 0.985 ± 0.12.
For `COc1ccc2c(c1)nc(S(=O)Cc1ncc(C)c(OC)c1C)[n]2[Na]` (stereo not given) [Esomeprazole sodium], in that order: 1.26 ± 0.2 and 0.939 ± 0.16.
For `C=C1c2cccc(O)c2C(=O)C2=C(O)C3(O)C(=O)C(C(N)=O)=C(O)C(N(C)C)C3C(O)C12.Cl` (stereo not given) [Methacycline HCl], in that order: 0.894 ± 0.32 and 1 ± 0.072.
The like results for `COc1ccc2cc1Oc1ccc(cc1)CC1c3cc(c(OC)cc3CCN1C)Oc1c(O)c(OC)cc3c1C(C2)N(C)CC3` (stereo not given) [Fangchinoline] were, in that order, 1.18 ± 0.33 and 1.09 ± 0.13.
For `Cc1cccn2c(=O)c(-c3nnn[n-]3)cnc12.[K+]` [Pemirolast potassium], the cell viability in test [1] was determined as 1.24 ± 0.25; in test [2], 1.23 ± 0.31.
For `Cn1c(=O)cc(N2CCCC(N)C2)n(Cc2ccccc2C#N)c1=O` (stereo not given) [Alogliptin], in that order: 0.0419 ± 0.21 and 1.29 ± 0.11.
The like results for `C#Cc1cccc(Nc2ncnc3cc(OCCOC)c(OCCOC)cc23)c1` [Erlotinib] were, in that order, 0.81 ± 0.028 and 0.616 ± 0.035.
In the case of `C=C1C(=O)OC2C1CCC(=C)C1CCC(=C)C12` (stereo not given) [Dehydrocostus Lactone], the cell viability in test [1] came to 0.75 ± 0.052; in test [2], 0.808 ± 0.077.
In the case of `O=C(O)CCCN1CCC(OC(c2ccc(Cl)cc2)c2ccccn2)CC1` (stereo not given) [Bepotastine], the cell viability in test [1] is 0.797 ± 0.031; in test [2], 1.06 ± 0.18.
In the case of `Cl.Cl.O=C(O)COCCN1CCN(C(c2ccccc2)c2ccc(Cl)cc2)CC1` (stereo not given) [Cetirizine DiHCl], the cell viability in test [1] came to 1.08 ± 0.0043; in test [2] it was 1.02 ± 0.033.
For `COC1=C(OC)C(=O)C(CCCCCCCCCCO)=C(C)C1=O` [Idebenone], in that order: 1.12 ± 0.088 and 0.816 ± 0.0099.
The like results for `CCC1(O)CC2CN(CCc3c([nH]c4ccccc34)C(C(=O)OC)(c3cc4c(cc3OC)N(C)C3C(O)(C(=O)OC)C(OC(C)=O)C5(CC)C=CCN6CCC43C65)C2)C1.O=S(=O)(O)O` (stereo not given) [Vinblastine sulfate] were, in that order, 0.475 ± 0.069 and 0.655 ± 0.084.
`O=C(O)CCCCC1CCSS1` (stereo not drawn) [(+)-α-Lipoic acid]: the cell viability in test [1] was found to be 1.26 ± 0.2; in test [2] it was 1.21 ± 0.024.
As for `COc1cc2c(Nc3ccc(Br)cc3F)ncnc2cc1OCC1CCN(C)CC1` [Vandetanib (ZD6474)], the results for the cell viability in test [1] and in test [2] were 0.578 ± 0.024 and 0.551 ± 0.059, respectively.
For `CC1=C(/C=C/C(C)=C/C=C/C(C)=C/C(=O)O)C(C)(C)CCC1` [Tretinoin], in that order: 1.45 ± 0.45 and 1.03 ± 0.15.
For `CC(=O)C1CCC2C3CC(C)C4=CC(=O)CCC4(C)C3C(O)CC12C` (stereo not given) [Medrysone], in that order: 0.958 ± 0.024 and 1.15 ± 0.051.
In the case of `CC(Oc1cc(-c2cnn(C3CCNCC3)c2)cnc1N)c1c(Cl)ccc(F)c1Cl` [(S)-crizotinib], the cell viability in test [1] amounted to 0.458 ± 0.15; in test [2] it was 0.756 ± 0.12.
For `CC12CCC(CC1=O)C2(C)C` (stereo not given) [Camphor], the values for the cell viability in test [1] and in test [2] were 1.24 ± 0.3 and 0.786 ± 0.061, respectively.
For `COc1cc2c(Oc3ccc4[nH]c(C)cc4c3F)ccnc2cc1OCC1(N)CC1.Cl.Cl` [Anlotinib (AL3818) dihydrochloride], in that order: 0.463 ± 0.024 and 0.575 ± 0.056.
The like results for `CCc1cccc2c3c([nH]c12)C(CC)(CC(=O)O)OCC3` (stereo not given) [Etodolac] were, in that order, 1.22 ± 0.018 and 0.989 ± 0.076.
For `CN(N=O)C(=O)NC1C(O)OC(CO)C(O)C1O` (stereo not given) [Streptozotocin (STZ)], in that order: 1.23 ± 0.087 and 0.636 ± 0.052.
